# Measured values from ChEMBL document CHEMBL1961873, “Compounds: GSK PKIS; Assays: Nanosyn kinase panel” (2012).
# How the values were obtained:
# [1] = molecular target: T1, Inhibitor of nuclear factor kappa-B kinase subunit epsilon (Homo sapiens) (UniProt Q14164); conditions: at 1 µM;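 further: reported values are averaged percent inhibition figures against human IKKε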
# T1 sequence (whole entry): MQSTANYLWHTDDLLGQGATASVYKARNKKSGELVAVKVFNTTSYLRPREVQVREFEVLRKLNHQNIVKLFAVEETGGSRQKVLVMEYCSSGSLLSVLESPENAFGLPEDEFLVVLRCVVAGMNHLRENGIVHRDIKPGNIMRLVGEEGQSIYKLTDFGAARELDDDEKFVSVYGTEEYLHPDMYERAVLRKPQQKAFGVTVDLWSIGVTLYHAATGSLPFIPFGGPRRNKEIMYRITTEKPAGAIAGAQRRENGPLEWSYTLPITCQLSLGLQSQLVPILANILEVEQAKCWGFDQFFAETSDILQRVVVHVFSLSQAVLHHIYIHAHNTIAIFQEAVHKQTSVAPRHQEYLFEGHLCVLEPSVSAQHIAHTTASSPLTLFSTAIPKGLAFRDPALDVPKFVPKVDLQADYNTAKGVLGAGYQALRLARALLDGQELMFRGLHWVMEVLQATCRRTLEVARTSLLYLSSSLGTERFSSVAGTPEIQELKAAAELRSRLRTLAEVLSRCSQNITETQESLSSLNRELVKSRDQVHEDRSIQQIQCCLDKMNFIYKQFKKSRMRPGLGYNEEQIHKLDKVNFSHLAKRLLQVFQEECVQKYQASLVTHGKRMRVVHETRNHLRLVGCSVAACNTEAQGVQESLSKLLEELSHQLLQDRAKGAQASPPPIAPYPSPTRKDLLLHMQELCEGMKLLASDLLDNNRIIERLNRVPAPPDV
# [2] = molecular target: T2, Serine/threonine-protein kinase Nek1 (Homo sapiens) (UniProt Q96PY6); conditions: at 0.1 µM
# T2 sequence (whole entry): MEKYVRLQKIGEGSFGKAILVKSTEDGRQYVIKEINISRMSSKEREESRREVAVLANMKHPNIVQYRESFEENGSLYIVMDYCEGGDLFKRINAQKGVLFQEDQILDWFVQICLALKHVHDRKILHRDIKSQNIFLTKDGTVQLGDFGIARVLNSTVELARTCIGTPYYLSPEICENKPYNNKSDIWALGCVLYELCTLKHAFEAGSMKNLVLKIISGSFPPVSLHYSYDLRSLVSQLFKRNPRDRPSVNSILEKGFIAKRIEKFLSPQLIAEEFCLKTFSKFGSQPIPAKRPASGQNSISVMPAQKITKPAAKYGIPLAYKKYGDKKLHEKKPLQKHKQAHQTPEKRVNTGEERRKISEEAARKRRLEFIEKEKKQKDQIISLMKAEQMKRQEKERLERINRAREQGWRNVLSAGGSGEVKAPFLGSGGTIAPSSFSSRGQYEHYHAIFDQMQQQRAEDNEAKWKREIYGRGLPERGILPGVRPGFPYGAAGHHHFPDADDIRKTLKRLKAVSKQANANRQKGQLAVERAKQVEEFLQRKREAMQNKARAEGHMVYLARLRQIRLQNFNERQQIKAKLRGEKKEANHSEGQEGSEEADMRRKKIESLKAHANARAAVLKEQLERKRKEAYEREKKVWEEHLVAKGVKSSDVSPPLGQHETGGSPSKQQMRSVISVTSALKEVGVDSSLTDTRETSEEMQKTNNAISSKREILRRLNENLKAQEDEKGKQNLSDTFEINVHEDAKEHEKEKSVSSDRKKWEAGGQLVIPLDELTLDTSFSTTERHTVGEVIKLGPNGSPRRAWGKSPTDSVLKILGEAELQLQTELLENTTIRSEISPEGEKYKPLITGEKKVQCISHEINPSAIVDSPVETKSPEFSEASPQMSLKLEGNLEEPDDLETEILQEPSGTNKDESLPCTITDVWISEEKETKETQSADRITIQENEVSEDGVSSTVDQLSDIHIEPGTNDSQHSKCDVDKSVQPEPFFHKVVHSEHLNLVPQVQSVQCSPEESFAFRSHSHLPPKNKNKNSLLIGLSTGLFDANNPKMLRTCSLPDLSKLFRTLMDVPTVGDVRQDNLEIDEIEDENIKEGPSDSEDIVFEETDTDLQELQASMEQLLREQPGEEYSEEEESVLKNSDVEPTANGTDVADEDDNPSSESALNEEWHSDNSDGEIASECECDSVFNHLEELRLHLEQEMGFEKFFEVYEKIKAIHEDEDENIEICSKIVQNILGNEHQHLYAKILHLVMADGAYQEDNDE
# [3] = molecular target: T2, Serine/threonine-protein kinase Nek1 (Homo sapiens); conditions: at 1 µM
# [4] = molecular target: T3, Serine/threonine-protein kinase Nek2 (Homo sapiens) (UniProt P51955); conditions: at 0.1 µM
# T3 sequence (whole entry): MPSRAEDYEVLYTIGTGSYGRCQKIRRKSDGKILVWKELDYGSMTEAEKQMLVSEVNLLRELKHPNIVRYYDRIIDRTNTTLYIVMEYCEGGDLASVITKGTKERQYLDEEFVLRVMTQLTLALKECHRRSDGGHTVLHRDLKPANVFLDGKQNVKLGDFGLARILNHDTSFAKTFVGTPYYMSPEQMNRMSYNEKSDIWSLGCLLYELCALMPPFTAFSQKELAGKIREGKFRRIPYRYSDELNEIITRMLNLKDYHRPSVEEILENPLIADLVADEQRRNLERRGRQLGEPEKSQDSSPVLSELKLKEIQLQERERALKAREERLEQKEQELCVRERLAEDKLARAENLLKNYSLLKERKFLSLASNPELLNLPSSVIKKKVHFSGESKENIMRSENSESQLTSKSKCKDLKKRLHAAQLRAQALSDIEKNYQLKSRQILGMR
# [5] = molecular target: T3, Serine/threonine-protein kinase Nek2 (Homo sapiens); conditions: at 1 µM
# [6] = molecular target: Serine/threonine-protein kinase Nek6 (Homo sapiens) (UniProt Q9HC98); conditions: at 0.1 µM
# [7] = molecular target: Serine/threonine-protein kinase Nek6 (Homo sapiens) (UniProt Q9HC98); conditions: at 1 µM
# [8] = molecular target: Serine/threonine-protein kinase Nek7 (Homo sapiens) (UniProt Q8TDX7); conditions: at 0.1 µM
# [9] = molecular target: Serine/threonine-protein kinase Nek7 (Homo sapiens) (UniProt Q8TDX7); conditions: at 1 µM
# [10] = molecular target: T4, Serine/threonine-protein kinase Nek9 (Homo sapiens) (UniProt Q8TD19); conditions: at 0.1 µM;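 further: reported value is the mean percent inhibition of NEK9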
# T4 sequence (whole entry): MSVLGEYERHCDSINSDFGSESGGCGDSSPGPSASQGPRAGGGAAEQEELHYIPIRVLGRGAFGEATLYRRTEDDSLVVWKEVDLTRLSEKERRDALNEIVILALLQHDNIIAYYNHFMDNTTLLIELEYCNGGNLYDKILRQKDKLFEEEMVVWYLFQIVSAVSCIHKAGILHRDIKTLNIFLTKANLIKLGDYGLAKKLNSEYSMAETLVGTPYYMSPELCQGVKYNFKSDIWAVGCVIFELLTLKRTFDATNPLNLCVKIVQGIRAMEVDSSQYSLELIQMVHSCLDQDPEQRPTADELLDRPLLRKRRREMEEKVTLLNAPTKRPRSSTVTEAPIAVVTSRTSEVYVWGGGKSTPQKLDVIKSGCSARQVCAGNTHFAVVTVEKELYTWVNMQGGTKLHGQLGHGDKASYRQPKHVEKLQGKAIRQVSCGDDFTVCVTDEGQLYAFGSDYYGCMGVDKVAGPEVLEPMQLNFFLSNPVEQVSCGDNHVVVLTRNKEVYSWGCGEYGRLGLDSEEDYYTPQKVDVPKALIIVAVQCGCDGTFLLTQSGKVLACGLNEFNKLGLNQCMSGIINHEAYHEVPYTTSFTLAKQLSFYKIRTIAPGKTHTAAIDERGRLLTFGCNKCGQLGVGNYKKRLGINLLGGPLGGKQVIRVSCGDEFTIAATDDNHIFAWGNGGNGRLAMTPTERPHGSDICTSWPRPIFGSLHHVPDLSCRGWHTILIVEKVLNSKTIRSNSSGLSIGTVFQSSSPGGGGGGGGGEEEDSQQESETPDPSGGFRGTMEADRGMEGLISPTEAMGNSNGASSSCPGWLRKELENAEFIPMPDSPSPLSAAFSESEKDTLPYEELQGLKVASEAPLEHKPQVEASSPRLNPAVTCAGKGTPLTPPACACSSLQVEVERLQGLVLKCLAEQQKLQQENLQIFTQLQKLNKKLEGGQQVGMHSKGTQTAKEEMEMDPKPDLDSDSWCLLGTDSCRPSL
# Sequence of Serine/threonine-protein kinase Nek7 (Homo sapiens) (Q8TDX7 whole entry, looked up): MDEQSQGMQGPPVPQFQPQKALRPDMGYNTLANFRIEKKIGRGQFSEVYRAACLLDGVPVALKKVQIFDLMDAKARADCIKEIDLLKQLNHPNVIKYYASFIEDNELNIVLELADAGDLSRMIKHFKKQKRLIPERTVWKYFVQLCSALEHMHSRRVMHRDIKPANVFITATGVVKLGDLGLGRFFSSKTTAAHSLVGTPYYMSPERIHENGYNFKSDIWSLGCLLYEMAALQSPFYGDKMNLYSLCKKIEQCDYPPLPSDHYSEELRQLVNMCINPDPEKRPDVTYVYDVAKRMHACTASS
# Sequence of Serine/threonine-protein kinase Nek6 (Homo sapiens) (Q9HC98 whole entry): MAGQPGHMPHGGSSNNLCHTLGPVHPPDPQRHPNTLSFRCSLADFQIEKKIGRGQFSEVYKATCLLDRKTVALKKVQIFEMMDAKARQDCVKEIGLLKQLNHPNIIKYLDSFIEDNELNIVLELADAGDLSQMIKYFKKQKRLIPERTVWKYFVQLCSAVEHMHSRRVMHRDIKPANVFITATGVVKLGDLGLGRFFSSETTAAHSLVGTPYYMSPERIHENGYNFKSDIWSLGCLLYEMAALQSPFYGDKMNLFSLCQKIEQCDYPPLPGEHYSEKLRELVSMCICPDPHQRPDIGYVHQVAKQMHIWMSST
Compound,inhibition [1],inhibition [2],inhibition [3],inhibition [4],inhibition [5],inhibition [6],inhibition [7],inhibition [8],inhibition [9],inhibition [10]
Clc1ccc(CNc2nccc(-c3cnn4ncccc34)n2)cc1,-0.99%,0.32%,19.8%,0.93%,0.52%,3.94%,-1.91%,-2.2%,0.48%,-0.09%
O=C1Nc2ccc(I)cc2C1=Cc1cc(Br)c(O)c(Br)c1,3.78%,2.45%,3.61%,4.91%,3.15%,1.35%,3.89%,4.66%,10.6%,9.81%
CCN(CC)Cc1ccc(Nc2nccc(-c3cnn4ncccc34)n2)cc1,17.8%,2.8%,4.48%,4.07%,3.41%,1.02%,-0.16%,3.37%,9.4%,6.44%
COc1cc2ncn(-c3cc(OCc4cccs4)c(C(N)=O)s3)c2cc1OC,7.71%,3.32%,7.88%,4.6%,15.3%,3.67%,6.02%,1.64%,2.38%,5.68%
CCS(=O)(=O)c1ccc(OC)c(Nc2ncc(-c3ccccc3Cl)o2)c1,2.16%,0.72%,4.41%,0.42%,0.79%,1.4%,-2.46%,-0.08%,2.67%,4.12%
COc1cc2ncn(-c3cc(OCc4ccccc4C(F)(F)F)c(C(C)=O)s3)c2cc1OC,4.7%,2.21%,1.9%,3.91%,4.69%,1.95%,3.34%,1.7%,,8.54%
O=C(Nc1n[nH]c2cc(-c3ccccc3)ccc12)C1CC1,4.27%,1.53%,3.2%,5.82%,6.37%,0.8%,-0.52%,5.67%,3.1%,4.27%
NC(=O)c1ccc(Oc2nccc(-c3c(-c4ccc(F)cc4)ncn3C3CCNCC3)n2)cc1,7.38%,4.02%,5.01%,6.78%,5.63%,1.6%,1.67%,3.46%,9.69%,6.05%
Nc1nccc(-c2c(-c3ccc(F)cc3)ncn2C2CCC(O)CC2)n1 (stereo unspecified),-2.64%,-1.36%,0.03%,-2.37%,-3.67%,-4.15%,-1.66%,-2.24%,-4.78%,2.41%
CCc1nccc2c1nc(-c1nonc1N)n2CC,,0.36%,1.55%,0.45%,0.31%,0.37%,0.82%,2.57%,1.72%,0.19%
O=C(NCC1CC1)c1ccc(-c2cccc(C(=O)NC3CC3)c2)cc1,,1.66%,2.92%,1.96%,1.96%,1.75%,1.92%,3.35%,3.21%,9.43%
COc1cc2ncn(-c3cc(OCCc4ccccc4)c(C(N)=O)s3)c2cc1OC,2.69%,1.71%,1.3%,2.3%,4.49%,-0.94%,1.69%,3.01%,2.45%,1.66%
Fc1ccc(-c2ncn(CCCN3CCOCC3)c2-c2ccncc2)cc1,,0.93%,0.52%,-0.45%,-0.45%,1.11%,-0.51%,2.31%,1.74%,0.56%
NS(=O)(=O)c1ccc(N/N=C2\C(=O)Nc3ccc(C(=O)NCCCn4ccnc4)cc32)cc1,26.6%,2.1%,4.83%,4.5%,5.08%,2.7%,3.62%,6.31%,5.01%,9.43%
CN1CCN(CCCNc2nc3ccc(Oc4ccc(NC(=O)Nc5cc(C(F)(F)F)ccc5F)cc4)cc3[nH]2)CC1,-0.63%,1.41%,0.88%,0.71%,0.01%,3.67%,-2.03%,3.61%,0.94%,2.54%
O=C1NC(=O)C(c2cccc(Cl)c2)=C1Nc1ccc(Cl)c(C(=O)O)c1,6.69%,2.39%,1.69%,3.91%,3.63%,2.53%,5.19%,2.65%,1.25%,-5.63%
Fc1ccc(-c2ncn(C3CCNCC3)c2-c2ccnc(Oc3ccc(F)c(F)c3)n2)cc1,4.67%,2.19%,0.52%,5.55%,4.23%,0.84%,2.1%,3.19%,6.72%,6.39%
